Source: PubChem BioAssay AID504332 (National Center for Advancing Translational Sciences (NCATS), 2011)
Screen size: about 350,000 compounds; about 31,000 (8.9%) were called active. Another 15% or so got no clear call; they are omitted. Calls follow the shape of the dose curve; as a rule, active = well fitted inhibition curve with a large enough effect; inconclusive = small, poorly fitted or top-dose-only effect; inactive = no such curve, though single readings can be large or run the other way. Only a selection was taken, and actives are over-represented in it overall.

These compounds were tested against Histone-lysine N-methyltransferase EHMT2 (Homo sapiens) (UniProt Q96KQ7) (assay: qHTS Assay for Inhibitors of Histone Lysine Methyltransferase G9a). Conditions: G9a H3K9 monomethylation, AlphaScreen, 2 h; series mostly up to 59 µM; activity, negative = inhibition: at the top concentration.
Histone-lysine N-methyltransferase EHMT2 (Homo sapiens), sequence (Q96KQ7 913-1193 limits assumed): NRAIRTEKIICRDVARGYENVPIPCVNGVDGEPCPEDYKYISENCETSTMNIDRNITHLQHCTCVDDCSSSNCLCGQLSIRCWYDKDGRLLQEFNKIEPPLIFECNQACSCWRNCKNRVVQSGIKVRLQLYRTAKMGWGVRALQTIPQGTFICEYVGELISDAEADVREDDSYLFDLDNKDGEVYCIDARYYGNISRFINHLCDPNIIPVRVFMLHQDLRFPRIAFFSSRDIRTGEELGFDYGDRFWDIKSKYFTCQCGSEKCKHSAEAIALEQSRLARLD
Method in brief: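 Quantitative HTS format: methyltransferase activity on a biotin-tagged H3K9 peptide is measured by AlphaScreen, using a rabbit anti-monomethyl-H3K9 antibody with streptavidin donor and anti-IgG acceptor beads. Final levels are 20 nM enzyme, 500 nM peptide, 20 uM SAM; 2 h RT.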
% is scaled to controls: 0 for no effect and ±100 for the full control effect; potency is read from the fitted curve at half-maximal effect.
Also: nearly all actives have a fitted effect of over 75% in size.

Row | SMILES | Potency | activity, negative = inhibition
1 | CNS(=O)(=O)c1ccc(C(=O)NCC(=O)NCCc2ccc3c(c2)OCCO3)cc1 |  | -2.43% [at 12.7 µM] (inactive)
2 | CCN(CC(=O)Nc1cc(Cl)ccc1C)C(=O)CSCc1ccccc1 |  | -2.77% [at 102 µM] (inactive)
3 | CCOC(=O)c1ccc(N2C(=O)c3n[nH]c(-c4ccco4)c3C2c2ccc(O)cc2)cc1 (stereo unspecified) | 17.8 µM (active) | 
4 | COc1cc(/C=N/n2c(C)n[nH]c2=S)ccc1OCc1ccccc1 | 2.24 µM (active) | 
5 | O=C(CSc1oc(-c2ccco2)nc1S(=O)(=O)c1ccccc1)c1ccc(Cl)cc1 |  | -33.3% (inactive)
6 | Cc1cc(C(=O)COc2ccccc2[N+](=O)[O-])c(C)n1-c1cccc(S(=O)(=O)N2CCOCC2)c1 |  | -7.78% (inactive)
7 | Cc1ccc2[nH]cc(CCNC(=O)C3CCCCC3)c2c1 |  | 7.65% (inactive)
8 | CCOC(=O)c1c(NC(=O)CCC(=O)NCc2ccco2)sc2c1CCCC2 |  | 6.67% (inactive)
9 | COc1ccc(NS(=O)(=O)c2ccc(F)cc2F)cn1 |  | 9.65% [at 102 µM] (inactive)
10 | COc1ccc(C2(C#N)CCC(C(=O)O)CC2)cc1OC1CCCC1 (stereo unspecified) |  | -32.8% [at 12.7 µM] (inactive)
11 | O=C(NC(=S)Nc1ccc(S(=O)(=O)N2CCOCC2)cc1)c1ccccc1[N+](=O)[O-] | 39.8 µM (active) | 
12 | O=S(=O)(NCCS(=O)(=O)N1CCN(c2ccccc2)CC1)c1ccc(Cl)cc1 |  | -10.1% (inactive)
13 | COc1ccc2c(c1)c(C(=O)N/N=C/c1cccs1)c(C)n2C |  | 28.4% [at 102 µM] (inactive)
14 | COc1ccc(S(=O)(=O)Nc2ccccc2C(=O)N2CCCC2)cc1C |  | 8.92% [at 102 µM] (inactive)
15 | O=C(CCc1nnc2ccc(NCc3ccco3)nn12)Nc1cc(F)ccc1F |  | -3.92% [at 102 µM] (inactive)
16 | CCN(/N=C/c1ccccc1)c1cc(=O)n(C)c(=O)[nH]1 |  | -16.6% (inactive)
17 | CCOc1ccc(NC(=O)C2CC(=O)N=C(N)S2)cc1 (stereo unspecified) |  | -39.6% (inactive)
18 | CC(=O)N1CCOc2ccc(S(=O)(=O)N3CCC(C(=O)Nc4ccccc4F)CC3)cc21 |  | -2.87% [at 102 µM] (inactive)
19 | O=C(CCNC(=O)c1ccc([N+](=O)[O-])cc1)NC1CCCCC1 |  | -10.3% [at 102 µM] (inactive)
20 | COc1ccc(-c2cc(-c3ccc(F)cc3)nc3c2COc2ccccc2-3)cc1 |  | 21.3% (inactive)
21 | CSCCC(NC(=O)c1ccco1)C(=O)Nc1cc(C)ccn1 (stereo unspecified) |  | -23.1% [at 102 µM] (inactive)

Row | SMILES | Potency | activity, negative = inhibition
22 | CCCN(CCC)CCCNC(=O)Cn1ncc2c3ccccc3n(Cc3ccccc3)c2c1=O |  | -10.6% (inactive)
23 | O=C(NCc1ccccc1Cl)c1cccn1-c1nnc(N2CCCCC2)s1 |  | -23.5% (inactive)
24 | CN1CCN(S(=O)(=O)c2ccc(N3CCN(c4ccccc4O)CC3)c([N+](=O)[O-])c2)CC1 | 39.8 µM (active) | 
25 | C[C@H]1[C@H]2c3nc4ccccc4n3C[C@H]1ON2C1CCCCC1 |  | 20.1% [at 102 µM] (inactive)
26 | Cc1nc(N)sc1N=Nc1c(C)n(C)n(-c2ccccc2)c1=O |  | -3.39% [at 12.7 µM] (inactive)
27 | Cc1ccc(NC(=O)CN(C)C(=O)c2ccc(Br)o2)cc1 |  | -5.82% [at 102 µM] (inactive)
28 | COc1ccc(C(=O)NC(=S)NNC(=O)c2c(-c3ccccc3)noc2C)cc1 | 5.62 µM (active) | 
29 | Cc1oc2ncn(CC(C)C)c(=O)c2c1C(=O)N1CCN(c2ccccc2F)CC1 |  | 2.53% (inactive)
30 | CC(C)CCN1CCN=C1N(C)C |  | 11% [at 2.33 µM] (inactive)
31 | CN1C(=O)C2(OCCCO2)c2cc(Cl)ccc21 |  | 19.4% [at 102 µM] (inactive)
32 | CCN(CC(=O)Nc1ccccc1C(F)(F)F)C(=O)C1CCN(C(=O)Nc2ccccc2)CC1 |  | 2.62% (inactive)
33 | CCOC(=O)c1c(NC(=O)c2cc(-c3ccc(Cl)cc3)on2)sc2c1CCCC2 | 6.31 µM (active) | 
34 | Cc1ccc(NC(=O)CN2C(=O)C(c3ccc(F)cc3)=NC23CCCCCC3)c(C)c1 |  | 26.7% (inactive)
35 | COc1ccc(Cl)cc1NC(=O)C(C)Sc1nc2c(c(=O)[nH]1)CCCC2 (stereo unspecified) |  | -28.6% (inactive)
36 | O=C(c1cccc([N+](=O)[O-])c1)N1CCN(Cc2ccccc2)CC1 |  | 16.3% [at 102 µM] (inactive)
37 | COc1ccc(N2CCN(S(=O)(=O)c3ccc4c(c3)NC(=O)C(C)C(=O)N4)CC2)cc1 (stereo unspecified) |  | -7.4% [at 102 µM] (inactive)
38 | COc1ccc(CN2C(=O)C(C)S/C2=N/N=C/c2ccco2)cc1 (stereo unspecified) | 50.1 µM (active) | 
39 | Cc1noc(/C=C/N(C)C)c1S(=O)(=O)N1CCCC(C(=O)Nc2cccc(F)c2)C1 (stereo unspecified) |  | 2.19% (inactive)
40 | CC1(C)O[C@@H]2CC3C4C[C@H](F)C5=CC(=O)C=CC5(C)C4C(O)CC3(C)[C@]2(C(=O)CO)O1 (stereo partly specified) |  | -17.2% (inactive)
41 | COc1ccc(Cl)cc1NC(=O)CN(C)C(=O)c1cc(-c2cccs2)nn1-c1ccccc1 |  | 8.22% [at 0.501 µM] (inactive)
42 | COc1ccc(CCNc2ncnc3onc(-c4ccc(Cl)cc4)c23)c(OC)c1 |  | 5.46% (inactive)

Row | SMILES | Potency | activity, negative = inhibition
43 | COC(=O)c1c(-c2ccc(C)cc2)csc1N | 31.6 µM (active) | 
44 | Cc1ccc(C(=O)N2CCc3cc(CNC(=O)c4ccc(Br)cc4)ccc32)cc1 |  | -38.8% (inactive)
45 | O=C(CCCn1c(=O)c2cccn2c2cccnc21)NCc1ccc(F)cc1 |  | 5.33% (inactive)
46 | C=CCn1c(CCNC(=O)c2cccs2)n[nH]c1=S | 11.2 µM (active) | 
47 | O=C(NCC1CCCO1)c1cc2c(s1)CCCC2 (stereo unspecified) |  | 29.8% [at 12.7 µM] (inactive)
48 | O=C(CSc1ccc(-c2ccc(F)cc2)nn1)Nc1ccc2c(c1)OCCO2 |  | -8.82% [at 102 µM] (inactive)
49 | O=C(Nc1cccc(S(=O)(=O)N2CCCCC2)c1)c1ccc2c(c1)OCO2 | 1 µM (active) | 
50 | COc1ccccc1C(=O)Nc1ccc(OCC(=O)N2CCCCC2)cc1 |  | 11.7% [at 2.33 µM] (inactive)
51 | COc1ccc2cc(C(=O)NCC3CCCO3)[nH]c2c1 (stereo unspecified) |  | 20.9% [at 102 µM] (inactive)
52 | O=C(NCCCN1CCCCCC1)c1ccc(N2CCCC2=O)cc1 | 22.4 µM (active) | 
53 | Cc1sc2ncnc(N3CCC(C(=O)Nc4ccc(F)cc4Cl)CC3)c2c1C |  | -22.6% [at 12.7 µM] (inactive)
54 | S=c1[nH]ccn1-c1ccc(Cl)cc1 | 3.98 µM (active) | 
55 | Cc1ccc(-n2c(SCC(=O)N/N=C/C=C/c3ccccc3[N+](=O)[O-])nc3ccccc3c2=O)cc1 |  | -9.25% (inactive)
56 | OCCN1CCN(C(=S)c2ccc(-c3ccccc3)cc2)CC1 | 22.4 µM (active) | 
57 | COc1ccc(C2=NN(C(=O)c3ccccc3C(=O)O)C(c3ccccc3O)C2)cc1 (stereo unspecified) |  | -9.47% (inactive)
58 | CC(=O)Nc1cc(C(=O)NCc2ccc(F)cc2Cl)ccc1Sc1ccc(Cl)cc1 |  | -3.69% (inactive)
59 | COc1ccccc1C(=O)Nn1cnnc1 |  | 10.5% [at 102 µM] (inactive)
60 | O=C(Nc1ccccc1)N1CCN(C2c3ccccc3-c3ccccc32)CC1 |  | 9.14% [at 102 µM] (inactive)
61 | Cc1ccc(C)c(OCC(=O)NNC(=O)C2CCC2)c1 |  | -2.65% [at 12.7 µM] (inactive)
